PINK1 modulator: A Quantitative High throughput Screen to Identify Chemical Modulators of PINK1 Expression; PINK1 immunofluorescence, high-content cytometry, 24 h; AID 624263, 2012; 0.2% of 410,000 active; Potency, µM (series often up to 76.6 µM), for inactives: top-dose activation (PINK1 increase), hits mostly activators; active means well fitted activation curve with a large enough effect; inconclusive means small, poorly fitted or top-dose-only effect; cell line not stated here; further: % of control where 0% means no effect; nearly all actives have a fitted effect of over 65% in size
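Stable cell line treated 24 h with compounds at 5 concentrations (CCCP controls), then fixed and immunostained for PINK1 plus nuclear and cell stains; PINK1 immunofluorescence quantified by laser-scanning microplate cytometry.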
ClpP mod: qHTS Assay for Activators of ClpP; ATP-dependent Clp protease proteolytic subunit (Bacillus subtilis (strain 168)), P80244; purified B. subtilis ClpP, FRET peptide cleavage, 20 min; Potency, µM (doses to about 57.5 µM), for inactives: top-dose activity change, negative = active; 1.9% of 340,000 active; active means well fitted falling curve with a large enough effect; inconclusive means small, poorly fitted or top-dose-only effect; inactive means no such curve, though single readings can be large or run the other way; further: the source files actives as falling curves though it sought activators and does not explain the sign; nearly all actives have a fitted effect of over 65% in size
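FRET quenching reversal measured ClpP activation: 10 microg/mL B. subtilis ClpP at pH 8 with the FRET-FV decapeptide, read at 430 nm after 320 nm excitation. The 20-min minus 0-min signal was scaled between DMSO/no-enzyme wells and ADEP (5.8 microM final).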
Epigenetic reg: Quantitative High-Throughput Screen for Regulators of Epigenetic Control | murine LDR cells, GFP reporter derepression, 30 h | Potency, µM (top dose mostly 53.9 µM), for the others: at the highest dose GFP activation, actives largely listed as activators | 0.2% of 280,000 active | AID 1865, 2009; further: % of control where 0% means no effect; nearly all actives have a fitted effect of over 60% in size
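Murine LDR cells bearing a silenced CMV-driven GFP reporter were exposed to compound for 30 h at 37 C. After PBS washes, GFP-positive cells (20-120 um objects) counted by laser-scanning microplate cytometry.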
RORg inh: qHTS for inhibitors of ROR gamma transcriptional activity. Nuclear receptor ROR-gamma (Mus musculus), P51450. Drosophila S2 Gal4-RORgamma UAS-luciferase reporter, 20 h. Potency, µM (titrated, usually from 53.6 µM), without a hit: top-dose activity change, negative = inhibition, usual class: inhibitors. 5.4% of 310,000 active; further: on the % scale 0 is the no-effect control and ±100 the full control effect; nearly all actives have a fitted effect of over 60% in size
Target sequence (P51450 whole entry, looked up, the tested form may be a part): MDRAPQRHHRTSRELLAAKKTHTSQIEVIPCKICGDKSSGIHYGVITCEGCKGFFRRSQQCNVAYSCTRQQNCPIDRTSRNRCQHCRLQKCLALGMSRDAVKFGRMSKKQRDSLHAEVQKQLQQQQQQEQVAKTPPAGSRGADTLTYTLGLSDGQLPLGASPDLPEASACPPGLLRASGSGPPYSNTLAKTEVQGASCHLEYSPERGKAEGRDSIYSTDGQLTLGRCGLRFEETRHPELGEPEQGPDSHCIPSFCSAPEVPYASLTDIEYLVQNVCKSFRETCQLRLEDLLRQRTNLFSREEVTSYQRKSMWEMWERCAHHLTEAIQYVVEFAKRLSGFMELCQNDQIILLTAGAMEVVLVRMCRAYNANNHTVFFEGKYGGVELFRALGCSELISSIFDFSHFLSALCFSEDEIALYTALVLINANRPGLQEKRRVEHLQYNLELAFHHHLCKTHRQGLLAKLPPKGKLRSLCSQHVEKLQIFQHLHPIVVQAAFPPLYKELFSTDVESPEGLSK
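Luciferase reporter read in Schneider cells carrying Gal4-RORγ (mouse) and UAS-Photinus luciferase; cells given compound 1 h before 700 uM copper sulfate induction, then incubated 20 h at ambient temperature.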
Gal4-VP16 FLuc: VP16 counterscreen qHTS for inhibitors of ROR gamma transcriptional activity; Potency, µM (top dose mostly 53.6 µM), for inactives: top-dose activity, negative = inhibition, actives largely listed as inhibitors; Drosophila S2 Gal4-VP16 UAS-luciferase, luminescence, 20 h; 3.5% of 310,000 active;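 further: Gal4-VP16 expression switched on by copper sulfate through the metallothionein promoter; on the % scale 0 is the no-effect control and ±100 the full control effect; nearly all actives have a fitted effect of over 50% in size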
Sfp inh: qHTS Assay for Inhibitors of Bacillus subtilis Sfp phosphopantetheinyl transferase (PPTase). Biochemical Sfp PPTase activity, qHTS. 3.5% of 310,000 active. AID 1490, 2009. Potency, µM, for the others: largest response in the series, negative = inhibition, most hits filed as inhibitors. 4'-phosphopantetheinyl transferase ffp (Bacillus subtilis), Q9F4F7;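 further: the enzyme is Sfp with the accession as filed and its product quenches rhodamine fluorescence; 0% = enzyme reaction without inhibitor and -100% = no enzyme wells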
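Fluorescence-quenching assay with 15 nM Sfp, 5 uM rhodamine-CoA and 12.5 uM BHQ-2-labelled ybbR peptide in pH 7.6 Hepes/MgCl2 buffer. Enzyme was pre-incubated with compound for 15 min at room temperature. Rate was taken from the 30-min fluorescence change (525/598 nm).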
An asterisk follows results filed as active; ? = inconclusive; nt = no result shown; [ ] = remark or other dose. An excerpt weighted towards active compounds, which were near 8.1% of everything screened. Unless noted, the call rests on the fitted dose curve; in most records, active means well fitted curve in the direction sought with a large enough effect; inconclusive means small, poorly fitted or top-dose-only effect, or another doubt; inactive means no such curve, though single readings can be large; an effect the other way counts as inactive or inconclusive. Potency means the concentration at half of the fitted maximal effect.

SMILES	PINK1 modulator	ClpP mod	Epigenetic reg	RORg inh	Gal4-VP16 FLuc	Sfp inh
CCOC(=O)N1CCN(C(=S)NC(=O)c2ccc(F)c(F)c2)CC1	7%	28µM*	0%	0.63µM*	1µM*	3%
O=C(c1ccccc1)N(Cc1nc2ccccc2c(=O)[nH]1)C1CCCC1	2%	nt	-6%	30%	15%	6%
CCOC(=O)C1C(=O)C=C(/C=C/c2ccc(N(C)C)cc2)CC1c1ccccc1 (stereo not drawn)	?	4%	22µM*	?	8%	8%
CC1(C)Cc2ccccc2-c2nc(NCCO)n(-c3ccccc3)c(=O)c21	1%	?	0%	-22%	-1%	-6%
Cn1c(N)c(C(=O)COC(=O)CNS(=O)(=O)c2ccc(Cl)c(Cl)c2)c(=O)n(C)c1=O	-1%	32µM*	0%	-12%	3%	9%
CCOC(=O)N/N=C/c1c(C)nn(-c2ccccc2Cl)c1Cl	16%	-2%	1%	?	?	9%
c1c2c(cc3sc(N4CCOCC4)nc13)OCCO2	-4%	0%	0%	3.5µM*	4.5µM*	18%
COC(=O)c1ccccc1NC(=O)Cn1c(=O)n(CCCC(=O)NCc2ccccc2OC)c(=O)c2ccccc21	1%	-6%	?	nt	nt	nt
CN1CCN(C(=S)C(=O)NCc2ccccc2)CC1	0%	-2%	-3%	-32%	5%	5%
CCN(CC)CCNC(=O)Cn1ncc2c([nH]c3ccccc32)c1=O	2%	5%	0%	nt	nt	nt
COc1ccccc1/C=C/C=N/NC(=O)c1cc(-c2ccc(C)o2)[nH]n1	3%	nt	1%	13µM*	?	?
O=C(C#Cc1ccccc1)c1ccco1	-1%	-1%	nt	2.8µM*	3.2µM*	?
CCc1ccc(-c2nc(CSCC(=O)N3CCN(c4ccccn4)CC3)c(C)o2)cc1	2%	-15%	0%	?	13µM*	-8%
Cc1ccccc1Oc1cc(-n2ncc(Cl)c(Cl)c2=O)ncn1	2%	-3%	0%	1.1µM*	3.2µM*	1%
CCN1C(=NCc2cccc(C(F)(F)F)c2)N[C@@H](c2cccc(C(F)(F)F)c2)C(C(=O)OC)=C1C	0%	2%	nt	nt	nt	nt
COc1ccc(/C=N/NC2=NS(=O)(=O)c3ccccc32)cc1	3%	-1%	nt	?	?	-5%
O=C1CS/C(=N\NC(=O)c2ccccc2)N1	1%	nt	2%	2.8µM*	16µM*	-11%
O=C(Cc1ccc(Cl)cc1Cl)Nc1ccncc1Cl	0%	0%	nt	-35%	5.6µM*	8%
COc1ccc(Cl)cc1NC(=O)Cn1ccn(-c2cc(C)cc(C)c2)c(=O)c1=O	0%	0%	1%	nt	nt	nt
COc1ccccc1-c1nc(-c2cccc(C)c2)no1	?	-27%	0%	?	22µM*	?
c1cn2cc(CN3CCOCC3)nc2s1	7%[38.3 µM]	-2%	-1%	2%	2%	-8%
Cc1cc(O)c(N)c(C)c1Cl	0%	nt	0%	?	?	56µM*
O=c1[nH]c(=S)[nH]c2sccc12	-1%	?	-2%	-7%	-4%	22µM*
COc1ccc(NC(=S)NCCSc2ccc(Cl)cc2)c(OC)c1	3%	1%	-2%	1.1µM*	0%[0.365 µM]	?
CN1C(=S)N(c2ccccc2)C(=O)/C1=C/c1ccco1	15%	1%	1%	0%	0%	-44%
O=C(NNC(=O)c1cccc([N+](=O)[O-])c1)c1ccncc1	0%	nt	2%	1%	7%	1%

Screening results from PubChem.
